# Test results reported in publication PMC5540273 (PLoS ONE, 2017).
# “And” between values parts separate entries of the source, which are not always exact repeats. Equal values may be shown once. Read-outs that look alike come from different tables or passages of the source.
# Key:
# Conditions in all cases: n = 1
# [1] = tested on: T1, FAK
# T1 construct: gene PTK2
# [2] = tested on: FER
# [3] = tested on: FES
# [4] = tested on: FGFR1
# [5] = tested on: FGFR2
# [6] = tested on: FGFR3
# [7] = tested on: FGFR4
# [8] = tested on: FGR
# [9] = tested on: FLT1
# [10] = tested on: FLT3-autoinhibited
# [11] = tested on: FLT3
# [12] = tested on: FLT4
# [13] = tested on: FRK
# [14] = tested on: FYN
# [15] = tested on: GAK
# [16] = tested on: T2, GCN2(Kin.Dom.2,S808G)
# T2 construct: gene EIF2AK4
# [17] = tested on: GRK1
# [18] = tested on: T3, GRK2
# T3 construct: gene ADRBK1
# [19] = tested on: T4, GRK3
# T4 construct: gene ADRBK2
# [20] = tested on: GRK4
# [21] = concentration: 1 μM, replicates: in singlicate
# [22] = concentration: 1 μM,replicates: in singlicate, 1 µM
# 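Note: KINOMEscan kinase panel screen.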
structure (smiles),measurement,setting,value
O=C(Nc1n[nH]c2nc(-c3nccs3)c(Br)cc12)C1CCCC1 [SB-742609],%Inh,[1]; [21],0%
same,%Inh,[2]; [21],0%
same,%Inh,[3]; [21],0%
same,%Inh,[4]; [21],0%
same,%Inh,[5]; [21],0%
same,%Inh,[6]; [21],0%
same,%Inh,[7]; [21],12%
same,%Inh,[8]; [21],20%
same,%Inh,[9]; [21],29%
same,%Inh,[10]; [21],10%
same,%Inh,[11]; [21],44%
same,%Inh,[12]; [21],19%
same,%Inh,[13]; [21],24%
same,%Inh,[14]; [21],23%
same,%Inh,[15]; [21],2%
same,%Inh,[16]; [21],5%
same,%Inh,[17]; [21],0%
same,%Inh,[18]; [21],0%
same,%Inh,[19]; [21],66%
same,%Inh,[20]; [21],11%
COc1cc2ncnc(Nc3ccc4nc(-c5ccccc5)[nH]c4c3)c2cc1OC.Cl [GW282450],%Inh,[1]; [21],0%
same,%Inh,[2]; [21],42%
same,%Inh,[3]; [21],6%
same,%Inh,[4]; [21],10%
same,%Inh,[5]; [21],0%
same,%Inh,[6]; [21],0%
same,%Inh,[7]; [21],14%
same,%Inh,[8]; [21],14%
same,%Inh,[9]; [21],38%
same,%Inh,[10]; [21],0%
same,%Inh,[11]; [21],0%
same,%Inh,[12]; [21],0%
same,%Inh,[13]; [21],0%
same,%Inh,[14]; [21],34%
same,%Inh,[15]; [21],68%
same,%Inh,[16]; [21],0%
same,%Inh,[17]; [21],0%
same,%Inh,[18]; [21],0%
same,%Inh,[19]; [21],14%
same,%Inh,[20]; [21],11%
Cc1cc(-c2ccc3c(c2)CC[C@@H](N[C@@H](C)c2ccccc2)C3)cnc1N.Cl [GW412617],%Inh,[1]; [21],0%
same,%Inh,[2]; [21],27%
same,%Inh,[3]; [21],0%
same,%Inh,[4]; [21],9%
same,%Inh,[5]; [21],16%
same,%Inh,[6]; [21],56%
same,%Inh,[7]; [21],19%
same,%Inh,[8]; [21],26%
same,%Inh,[9]; [21],34%
same,%Inh,[10]; [21],8%
same,%Inh,[11]; [21],27%
same,%Inh,[12]; [21],22%
same,%Inh,[13]; [21],19%
same,%Inh,[14]; [21],27%
same,%Inh,[15]; [21],33%
same,%Inh,[16]; [21],26%
same,%Inh,[17]; [21],0%
same,%Inh,[18]; [21],0%
same,%Inh,[19]; [21],17%
same,%Inh,[20]; [21],0%
O=C(Nc1ccccc1)Nc1cccc(Oc2ccc3nccn3n2)c1,%Inh,[1]; [21],0%
same,%Inh,[2]; [21],0%
same,%Inh,[3]; [21],0%
same,%Inh,[4]; [21],13%
same,%Inh,[5]; [21],9%
same,%Inh,[6]; [21],0%
same,%Inh,[7]; [21],0%
same,%Inh,[8]; [21],18%
same,%Inh,[9]; [21],96.8%
same,%Inh,[10]; [21],0%
same,%Inh,[11]; [21],4%
same,%Inh,[12]; [21],67%
same,%Inh,[13]; [21],0%
same,%Inh,[14]; [21],0%
same,%Inh,[15]; [21],0%
same,%Inh,[16]; [21],14%
same,%Inh,[17]; [21],0%
same,%Inh,[18]; [21],0%
same,%Inh,[19]; [21],0%
same,%Inh,[20]; [21],23%
CSc1nn2c(=O)cc(N3CCOCC3)nc2n1Cc1cccc(C(F)(F)F)c1C [GSK2363608],%Inh,[1]; [21],0%
same,%Inh,[2]; [22],25% and 1%
same,%Inh,[3]; [21],0%
same,%Inh,[4]; [21],0%
same,%Inh,[5]; [21],0%
same,%Inh,[6]; [22],17% and 4%
same,%Inh,[7]; [22],5% and 14%
same,%Inh,[8]; [22],31% and 32%
same,%Inh,[9]; [22],26% and 10%
same,%Inh,[10]; [21],0%
same,%Inh,[11]; [21],0%
same,%Inh,[12]; [22],18% and 0%
same,%Inh,[13]; [21],0%
same,%Inh,[14]; [22],46% and 15%
same,%Inh,[15]; [22],100% and 0%
same,%Inh,[16]; [22],0% and 3%
same,%Inh,[17]; [21],0%
same,%Inh,[18]; [21],0%
same,%Inh,[19]; [22],0% and 20%
same,%Inh,[20]; [22],0% and 8%
Cc1ccc(NC(=O)Nc2cccc(C(F)(F)F)c2)cc1 [GSK955403],%Inh,[1]; 1 µM,1%
same,%Inh,[2]; 1 µM,0%
same,%Inh,[3]; 1 µM,0%
same,%Inh,[4]; 1 µM,1%
same,%Inh,[5]; 1 µM,0%
same,%Inh,[6]; 1 µM,5%
same,%Inh,[7]; 1 µM,0%
same,%Inh,[8]; 1 µM,0%
same,%Inh,[9]; 1 µM,23%
same,%Inh,[10]; 1 µM,0%
same,%Inh,[11]; 1 µM,59%
same,%Inh,[12]; 1 µM,12%
same,%Inh,[13]; 1 µM,0%
same,%Inh,[14]; 1 µM,0%
same,%Inh,[15]; 1 µM,0%
same,%Inh,[16]; 1 µM,0%
same,%Inh,[17]; 1 µM,2%
same,%Inh,[18]; 1 µM,0%
same,%Inh,[19]; 1 µM,0%
same,%Inh,[20]; 1 µM,0%
Fc1cc(Cl)ccc1Nc1ccnc2cc(I)ccc12 [GW551191],%Inh,[1]; [21],0%
same,%Inh,[2]; [21],0%
same,%Inh,[3]; [21],0%
same,%Inh,[4]; [21],8%
same,%Inh,[5]; [21],18%
same,%Inh,[6]; [21],0%
same,%Inh,[7]; [21],5%
same,%Inh,[8]; [21],30%
same,%Inh,[9]; [21],30%
same,%Inh,[10]; [21],0%
same,%Inh,[11]; [21],0%
same,%Inh,[12]; [21],3%
same,%Inh,[13]; [21],20%
same,%Inh,[14]; [21],25%
same,%Inh,[15]; [21],82%
same,%Inh,[16]; [21],5%
same,%Inh,[17]; [21],0%
same,%Inh,[18]; [21],0%
same,%Inh,[19]; [21],32%
same,%Inh,[20]; [21],4%
